In the library only some 0.33% were active in any assay of this set; here they are far more common.
PGK inhibitor – blocks T. brucei phosphoglycerate kinase. P07378. PGK/GAPDH coupled, Kinase-Glo luminescence, 60 min. Potency, µM (doses to about 57.5 µM), hits mostly inhibitors. actives 0.043% (n = 380,000); further: nearly all actives have a fitted effect of over 60% in size
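Recombinant glycosomal PGK reaction used 1,3-bisphosphoglycerate generated in-well by GAPDH (100nM final) in 100mM TEA pH 7.6, 5mM MgCl2, 0.01% Tween-20. After 60 minutes at room temperature, ATP was read by Kinase-Glo Plus luminescence end-point.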
GLS inh – blocks human kidney-isoform glutaminase activity; O94925; Potency, µM (highest dose often 45.5 µM), hits mostly inhibitors; GLS enzymatic activity, qHTS titration; actives 0.21% (n = 410,000)
Target sequence (O94925 whole entry, looked up, canonical isoform): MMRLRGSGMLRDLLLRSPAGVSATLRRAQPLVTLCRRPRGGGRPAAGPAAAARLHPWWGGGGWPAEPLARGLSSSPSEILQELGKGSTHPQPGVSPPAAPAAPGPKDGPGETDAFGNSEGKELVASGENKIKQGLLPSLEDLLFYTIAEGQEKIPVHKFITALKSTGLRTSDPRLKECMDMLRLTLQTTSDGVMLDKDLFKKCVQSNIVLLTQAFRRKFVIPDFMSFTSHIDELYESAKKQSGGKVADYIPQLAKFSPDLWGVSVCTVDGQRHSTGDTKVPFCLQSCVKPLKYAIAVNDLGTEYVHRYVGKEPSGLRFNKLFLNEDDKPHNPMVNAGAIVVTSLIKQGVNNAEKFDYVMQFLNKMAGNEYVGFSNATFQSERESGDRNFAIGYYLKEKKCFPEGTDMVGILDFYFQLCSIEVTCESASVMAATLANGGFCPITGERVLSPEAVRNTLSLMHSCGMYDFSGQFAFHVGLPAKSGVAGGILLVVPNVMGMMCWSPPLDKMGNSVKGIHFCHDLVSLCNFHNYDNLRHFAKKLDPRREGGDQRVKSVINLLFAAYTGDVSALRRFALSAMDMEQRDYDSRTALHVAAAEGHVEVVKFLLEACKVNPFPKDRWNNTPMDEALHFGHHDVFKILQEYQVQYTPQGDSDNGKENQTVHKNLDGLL
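hKGA in 45 mM KH2PO4 pH 8.2, 0.02% Tween-20 with pin-transferred compounds; 1 mM L-glutamine (stock) plus glutamate oxidase/HRP/Amplex Red coupling added. Fluorescence read initially and after 30 min at RT.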
Pin1 inh – human Pin1 inhibition. Q13526. Pin1 FP peptide displacement, HiFluor488, 10 min. Potency, µM (series often up to 115 µM), usual class: inhibitors. actives 0.009% (n = 390,000). AID 504891; active means well fitted inhibition curve with a large enough effect in the polarisation, with a control signal flat, not every such curve was filed as active; inconclusive means small, poorly fitted or top-dose-only effect, or effect the other way, or a change in a side signal; inactive means no such curve, though single readings can be large or run the other way; the % refers to the polarisation
mIDH1 inhibitor – inhibitors of human mutant IDH1 R132H. O75874. IDH1-R132H enzyme, NADPH consumption, diaphorase/resazurin fluorescence. Potency, µM (highest dose often 76.6 µM), actives largely listed as inhibitors. actives 0.093% (n = 390,000). AID 602179; further: nearly all actives have a fitted effect of over 65% in size
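IDH1-R132H (0.5 ug/mL dispensed) in pH 7.5 Tris buffer was preincubated 30 min with compound, then given a substrate mix of 0.016 mM NADPH and 2 mM alpha-KG for 80 min at room temperature; remaining NADPH was read by diaphorase/resazurin fluorescence.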
IDH1 autofl – counter-screen for mutant IDH1 inhibitors: fluorescence interference. 750 tested, under 10 active. inhibition of signal, % at 51.2 µM. shares compounds with mIDH1 inhibitor. AID 623980. Resorufin detection reagent fluorescence interference, cell-free
WT IDH1 inh – selectivity of mutant IDH1 inhibitors: human wild-type IDH1; Potency, µM (top dose mostly 115 µM), hits mostly inhibitors; actives 9% (n = 750); WT IDH1 enzyme, NADPH diaphorase/resazurin fluorescence; shares compounds with mIDH1 inhibitor; further: nearly all actives have a fitted effect of over 55% in size
IDH1 R132H conf – inhibits human mutant IDH1 enzyme in cherrypick confirmation; actives 83% (n = 750); shares compounds with mIDH1 inhibitor; Potency, µM (highest dose often 76.6 µM), most hits filed as inhibitors; IDH1 R132H enzyme, NADPH diaphorase/resazurin fluorescence; further: nearly all actives have a fitted effect of over 50% in size
Of the large screens only hits and unclear results are named; the others gave an inactive call (follow-up assays come after a bar, where shown). Unless noted, the call rests on the fitted dose curve; in most records, active means well fitted curve in the direction sought with a large enough effect; inconclusive means small, poorly fitted or top-dose-only effect, or another doubt; inactive means no such curve, though single readings can be large; an effect the other way counts as inactive or inconclusive.

CCCCCCCCn1c2c(c(=N)c3ccccc31)CCC2	none
OCC1OC(OC2C(CO)OC(OC3C(CO)OC(O)C(O)C3O)C(O)C2O)C(O)C(O)C1O (stereo not given)	none (no result: PGK inhibitor, Pin1 inh, mIDH1 inhibitor)
COc1ccc(N(C(=O)/C=C\C(=O)Nc2ccc(Cl)cc2)C(C(=O)NCc2ccco2)c2ccc(C)cc2)cc1 (stereo not given)	mIDH1 inhibitor inconclusive | IDH1 autofl inactive | WT IDH1 inh inactive | IDH1 R132H conf inactive
COc1cccc(C(C(=O)NC2CCCCC2)N(C(=O)c2ccco2)c2ccc(-n3cnnn3)c(C)c2)c1 (stereo not given)	none
NNc1nnnc2c1sc1nc(N3CCOCC3)c3c(c12)CCCC3	Pin1 inh inconclusive, mIDH1 inhibitor 52.1µM | IDH1 autofl inactive | WT IDH1 inh inactive | IDH1 R132H conf inconclusive
OCCNc1ncnc2c1sc1nc(N3CCOCC3)c3c(c12)CCC3	Pin1 inh inconclusive
N#CC1=C2N=C(N)c3ccccc3N2C2=C(C(=O)CCC2)C1c1ccc(F)cc1 (stereo not given)	mIDH1 inhibitor inconclusive | IDH1 autofl inactive | WT IDH1 inh inactive | IDH1 R132H conf inconclusive
Cc1ncc(CO)c2c1Oc1nc(-c3ccccc3F)nc(SCC(=O)N(C)c3ccccc3)c1C2	mIDH1 inhibitor 52.1µM | IDH1 autofl inactive | WT IDH1 inh inactive | IDH1 R132H conf inconclusive
COc1ccc(OC)c(NC(=O)C(OC(=O)CNC(=O)c2ccccc2)c2ccccc2)c1 (stereo not given)	none (no result: PGK inhibitor, GLS inh, mIDH1 inhibitor)
COc1ccc(-c2c(C)nc(N)nc2-c2ccc(OCc3ccc(C)cc3)cc2O)cc1OC	mIDH1 inhibitor inconclusive | IDH1 autofl inactive | WT IDH1 inh inactive | IDH1 R132H conf inconclusive
Cc1c(OC(C(=O)O)c2ccccc2)ccc2c(-c3ccccc3)cc(=O)oc12 (stereo not given)	mIDH1 inhibitor inconclusive | IDH1 autofl inactive | WT IDH1 inh inactive | IDH1 R132H conf 12.6µM
Cc1ccc(C2C(C#N)=C3N=C(N)c4ccccc4N3C3=C2C(=O)CCC3)cc1 (stereo not given)	none
CC1(C)Cc2c(c(N3CCOCC3)nc3sc4c(NCc5ccccc5)nnnc4c23)CS1	none
COc1cccc(NS(=O)(=O)c2ccc3c(c2)CCC(=O)N3)c1	none (no result: PGK inhibitor, GLS inh, mIDH1 inhibitor)
CCc1ccc(S(=O)(=O)c2cn(C)c3cc(N4CCCCC4C)c(F)cc3c2=O)cc1 (stereo not given)	none
COc1cccc(C(C(=O)NC2CCCCC2)N(C(=O)c2cccs2)c2ccc3c(c2)OCO3)c1 (stereo not given)	mIDH1 inhibitor inconclusive | IDH1 autofl inactive | WT IDH1 inh inactive | IDH1 R132H conf inactive
CC/C=C(/C(=O)N[C@@H]1C(=O)N2C(C(=O)OCOC(=O)C(C)(C)C)=C(COC(N)=O)CS[C@H]12)c1csc(N)n1	none (no result: PGK inhibitor, Pin1 inh, mIDH1 inhibitor)
CC1(C)Cc2c(c(N3CCOCC3)nc3sc4c(NN)ncnc4c23)CS1	mIDH1 inhibitor 23.3µM | IDH1 autofl inactive | WT IDH1 inh inconclusive | IDH1 R132H conf 14.1µM
N#Cc1nc(Nc2ccc(Br)cc2)nc(NC2CCCC2)n1	none (no result: PGK inhibitor, GLS inh, mIDH1 inhibitor)
O=C(CNC(=O)C1CCCCC1)OC(C(=O)Nc1cc(C(F)(F)F)ccc1Cl)c1ccccc1 (stereo not given)	none (no result: PGK inhibitor, GLS inh, mIDH1 inhibitor)
COc1ccc(N(C(=O)C2COc3ccccc3O2)C(C(=O)NC2CCCCC2)c2ccccc2)cc1OC (stereo not given)	mIDH1 inhibitor 5.21µM | IDH1 autofl inactive | WT IDH1 inh inactive | IDH1 R132H conf 2.82µM
COc1ccc(-c2c(C)nc(N)nc2-c2ccc(OC)cc2O)cc1	Pin1 inh inconclusive
C#CCNC(=O)C1=C[C@H](C(C)(C)C)C[C@H](OCc2ccc(CO)cc2)O1	none
O=[S+]([O-])(c1c(F)cccc1F)N1CCN([S+](=O)([O-])c2csc3ccccc23)CC1	none (no result: PGK inhibitor, GLS inh, mIDH1 inhibitor)
CCSc1nc(N2CCOCC2)c2c(c1C#N)CCCC2	none
O=C(Cn1cc(CN(Cc2ccccc2)Cc2ccccc2)nn1)Nc1cc(C(F)(F)F)ccc1Cl	none (no result: PGK inhibitor, GLS inh, mIDH1 inhibitor)
CC(C)(S)C(=O)NC(CS)C(=O)O (stereo not given)	none (no result: PGK inhibitor, Pin1 inh, mIDH1 inhibitor)
CC(C)(C)[C@@H]1C=C(C(=O)Nc2ccccc2)O[C@H](OCc2ccc(CO)cc2)C1	mIDH1 inhibitor 44.7µM | IDH1 autofl inactive | WT IDH1 inh inactive | IDH1 R132H conf 25.1µM
Cc1ccc(C)c(S(=O)(=O)c2cn(C)c3cc(N4CCCCC4C)c(F)cc3c2=O)c1 (stereo not given)	mIDH1 inhibitor inconclusive | IDH1 autofl inactive | WT IDH1 inh inactive | IDH1 R132H conf 15.8µM
CCCn1cc(S(=O)(=O)c2ccccc2)c(=O)c2cc(F)c(N3CCCCC3)cc21	none
COc1cc(N(C(=O)Cc2cccs2)C(C(=O)NC2CCCCC2)c2cccc(OC)c2OC)ccc1-n1cnnn1 (stereo not given)	mIDH1 inhibitor inconclusive | IDH1 autofl inactive | WT IDH1 inh inactive | IDH1 R132H conf inconclusive
Cc1ccc2c(c1)/C(=N/N1C(=O)c3ccccc3C1=O)C(=O)N2	mIDH1 inhibitor 46.5µM | IDH1 autofl inactive | WT IDH1 inh inactive | IDH1 R132H conf 7.94µM
CCCc1noc2c1C(c1cc(Br)ccc1F)C(C#N)=C(N)N2 (stereo not given)	mIDH1 inhibitor 52.1µM | IDH1 autofl inactive | WT IDH1 inh inactive | IDH1 R132H conf 39.8µM
CC(C)CNc1nnnc2c1sc1nc(N3CCOCC3)c3c(c12)CC(C)(C)SC3	mIDH1 inhibitor inconclusive | IDH1 autofl inactive | WT IDH1 inh inconclusive | IDH1 R132H conf inconclusive
CC(C)c1nc(N2CCOCC2)c(C#N)c2c1CCCC2	mIDH1 inhibitor inconclusive | IDH1 autofl inactive | WT IDH1 inh inactive | IDH1 R132H conf 35.5µM
COc1cc(F)c(S(=O)(=O)N2CCN(S(=O)(=O)c3ccc(NC(C)=O)cc3)CC2)c(F)c1	none (no result: PGK inhibitor, GLS inh, mIDH1 inhibitor)
CCn1cc(S(=O)(=O)c2ccccc2)c(=O)c2cc(F)c(N3CCCCCC3)cc21	mIDH1 inhibitor inconclusive | IDH1 autofl inactive | WT IDH1 inh inactive | IDH1 R132H conf 20µM
COc1cccc(C(C(=O)NC2CCCCC2)N(C(=O)Cc2cccs2)c2ccc(-n3cnnn3)c(OC)c2)c1 (stereo not given)	mIDH1 inhibitor inconclusive | IDH1 autofl inactive | WT IDH1 inh inactive | IDH1 R132H conf 8.91µM
Cn1cc(S(=O)(=O)c2ccccc2)c(=O)c2cc(F)c(N3CCCCCC3)cc21	mIDH1 inhibitor 39.8µM | IDH1 autofl inactive | WT IDH1 inh inactive | IDH1 R132H conf 14.1µM
CC(C)CNc1ncnc2c1sc1nc(N3CCOCC3)c3c(c12)CC(C)(C)OC3	none
Cc1cc(C)c2c(=N)c3ccccc3n(CCCCCCCCn3c4ccccc4c(=N)c4c(C)cc(C)nc43)c2n1	Pin1 inh inconclusive, mIDH1 inhibitor 52.1µM | IDH1 autofl inactive | WT IDH1 inh inactive | IDH1 R132H conf 28.2µM

Bioassay records as filed in PubChem.
